These results are taken from PubChem BioAssay AID2590 (National Center for Advancing Translational Sciences (NCATS), 2010).

Several values for one entry are separate records, joined by “and”; a condition that tells them apart may be missing. Equal entries are not always repeated. Results filed as inconclusive are left out. Values without a mark were called inactive. Activity calls are given as the source filed them. The call rests on the fitted dose curve; in most records, active means well fitted curve in the direction sought with a large enough effect; inconclusive means small, poorly fitted or top-dose-only effect, or another doubt; inactive means no such curve, though single readings can be large or run the other way.
Potency means the concentration at half of the fitted maximal effect.

Lysosomal acid glucosylceramidase (Homo sapiens), sequence (P04062 whole entry N409S): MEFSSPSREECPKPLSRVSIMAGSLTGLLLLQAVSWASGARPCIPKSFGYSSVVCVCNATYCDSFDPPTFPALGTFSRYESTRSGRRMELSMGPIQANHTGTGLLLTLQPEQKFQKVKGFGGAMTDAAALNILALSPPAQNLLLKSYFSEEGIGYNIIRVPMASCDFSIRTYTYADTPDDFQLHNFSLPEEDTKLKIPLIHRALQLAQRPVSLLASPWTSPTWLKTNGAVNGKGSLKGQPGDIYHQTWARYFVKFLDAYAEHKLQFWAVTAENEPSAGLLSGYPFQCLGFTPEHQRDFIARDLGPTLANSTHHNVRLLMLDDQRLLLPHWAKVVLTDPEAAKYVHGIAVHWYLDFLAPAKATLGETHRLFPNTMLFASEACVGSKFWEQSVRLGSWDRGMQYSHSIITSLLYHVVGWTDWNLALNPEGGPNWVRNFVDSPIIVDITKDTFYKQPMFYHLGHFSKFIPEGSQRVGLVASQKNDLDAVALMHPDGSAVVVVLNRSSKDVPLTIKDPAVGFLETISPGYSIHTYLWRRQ

In the assay the target is Lysosomal acid glucosylceramidase (Homo sapiens) (UniProt P04062). Nature of the assay: qHTS Assay for Inhibitors and Activators of N370S glucocerebrosidase as a Potential Chaperone Treatment of Gaucher Disease: Primary Screen Confirmation.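 On activity change, negative = inhibition: 0% = enzyme with DMSO and -100% = no enzyme basal signal.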 The following applies: N370S glucocerebrosidase enzyme activity, fluorogenic substrate; series mostly up to 54 µM; activity change, negative = inhibition: at the top concentration. The source says:
NIH Chemical Genomics Center [NCGC]
NIH Molecular Libraries Probe Production Centers Network [MLPCN]
Assay Submitter (PI): Wei Zheng
Glucocerebrosidase (GC) catalyzes the hydrolysis of beta-glucocerebroside to glucose and ceramide in lysosomes. Mutations in the glucocerebrosidase gene result in Gaucher disease, an autosomal recessive lysosomal storage disorder. Many of the mutations encountered in patients with Gaucher disease are missense alterations that may cause misfolding, decreased stability and/or mistrafficking of this lysosomal protein. […] These inhibitors include iminosugar analogs and three non-iminosugar inhibitors identified from a previous HTS of 62,000 compounds with the wild type recombinant enzyme. However, the enhancement of enzyme activity by the chaperone action of an enzyme inhibitor must be balanced against the direct inhibition of the enzyme. An enzyme activator could also function as a chaperone by binding to the enzyme and helping to correct its misfolding and mistrafficking. While activators for GC have not yet been identified, they may have better therapeutic potential than inhibitors. Therefore the discovery and development of chemical activators may provide a new strategy for the chaperone therapy.
We have optimized a new assay using N370S mutant GC derived from the spleen of a Gaucher patient. […] In addition, the MLPCN compound library has expanded, which increases the chance of finding new and better probes.
NCGC Assay Protocol Summary:
This is a fluorogenic enzyme assay with 4-methylumbelliferyl-beta-D-glucopyranoside as the substrate and N370S glucocerebrosidase from human spleen homogenate as the enzyme preparation. Upon the hydrolysis of this fluorogenic substrate, the resulting product, […] which can be detected by a standard fluorescence plate reader. Data were normalized to the controls for basal activity (without enzyme) and 100% activity (with enzyme). The AC50 values were determined from concentration-response data modeled with the standard Hill equation.
Assay buffer: 50 mM citric acid (titrated with potassium phosphate to pH 5.0), 100 mM potassium chloride, 10 mM sodium chloride, 1 mM magnesium chloride, 0.01% Tween-20.
1536-well assay protocol:
(1) Add 2 ul/well of spleen homogenate (27 ug final)
(2) Add 23 nL compounds in DMSO solution. The final titration was 0.5 nM to 58 uM.
(3) Add 2 ul of substrate (1 mM final)
(4) Incubate at 37C for 40 min.
(5) Add 2 ul stop solution (1M NaOH and 1M Glycine mixture, pH 10)
(6) Detect the assay plate in a ViewLux plate reader (PerkinElmer) with Ex=365 nm and Em=440nm.
Keywords: Glucocerebrosidase, beta-glucosidase, Gaucher Disease, pharmacological chaperone, chaperone therapy, high throughput screening, glucocerebrosidase inhibitor, MLSMR, MLSCN, NIH Roadmap, qHTS and NCGC
(In general: Quantitative high-throughput screening tests each substance at several concentrations.)
For the compound `Cc1cc(C)cc(N(CC(=O)NC2CCCCCC2)S(=O)(=O)c2c(C)[nH]c(=O)[nH]c2=O)c1`, the Potency is 1.12 µM (active).

For `Cc1ccc(S(=O)(=O)N(C)CCCN(C)c2nc(-c3cccs3)nc3ccccc23)cc1`, the Potency is 2.53 µM (active).

With `O=S(=O)(c1ccc(F)cc1)N1CCN(c2nc(-c3ccc(F)cc3)nc3cc(Cl)ccc23)CC1`, the “activity change, negative = inhibition” value was -2.14%.

`CNCCN(C)c1nc(-c2cccs2)nc2ccccc12`: the “activity change, negative = inhibition” value is -7.1%.

Consider `CCOC(=O)c1ccc(Nc2cc(C)nc(-c3ccccc3)n2)cc1`, for which the Potency was 10.3 µM (active).

`Cc1ccc(S(=O)(=O)N2CCN(c3ccnc(-c4cccs4)n3)CC2)cc1`: the Potency is 9.19 µM (active).

Turning to `Cc1cc(C)cc(N(CC(=O)Nc2cccc(C)c2C)S(=O)(=O)c2c(C)[nH]c(=O)[nH]c2=O)c1`, the Potency was 3.26 µM (active).

Consider `Clc1ccc(CN(CCCNc2ncnc(NCCCc3cnc[nH]3)n2)c2ccc(Br)cn2)cc1Cl`, for which the Potency was 5.66 µM (active).

In the case of `Cc1cc(C)cc(S(=O)(=O)N2CCN(c3nc(-c4cccs4)nc4ccccc34)CC2)c1`, the Potency is 1.03 µM (active).

As for `CN1CCOc2cc(S(=O)(=O)N3CCN(c4nc(-c5cccs5)nc5ccccc45)CC3)ccc21`, the Potency was 0.58 µM (active).

Regarding `Cc1cccc(NC(=O)Nc2cccc(C#N)c2)n1`, the “activity change, negative = inhibition” value was -2.1%.

In the case of `COc1cccc(S(=O)(=O)N2CCN(c3nc(-c4cccs4)nc4ccccc34)CC2)c1`, the Potency is 0.819 µM (active).

For the compound `COc1ccc(S(=O)(=O)N2CCN(c3nc(-c4cccs4)nc4ccccc34)CC2)cc1OC`, the Potency is 1.16 µM (active).

For the compound `S=C(NCCCc1cnc[nH]1)NCCCN(Cc1ccc(Cl)cc1)c1ccc(-c2ccccc2)cn1`, the Potency is 1.27 µM (active).

For `COc1ccc(S(=O)(=O)N2CCN(c3nc(-c4cccs4)nc4ccccc34)CC2)cc1`, the Potency was 0.819 µM (active).

Regarding `O=[N+]([O-])c1ccccc1S(=O)(=O)N1CCN(c2nc(-c3ccccc3)nc3ccccc23)CC1`, the Potency was 5.69 µM (active).

On to `CC(=O)NCCCN(Cc1ccc(Cl)c(Cl)c1)c1ccc(Br)cn1`, for which the “activity change, negative = inhibition” value was 0.436%.

`CCCCNC(=S)NCCCN(Cc1ccc(Cl)c(Cl)c1)c1ccc(Br)cn1`: the “activity change, negative = inhibition” value is -6.05%.

In the case of `Cc1cc(NC(=O)CCS(=O)(=O)c2ccc3c(c2)NC(=O)C(C)S3)ccc1Br` (stereo not given), the Potency was 6.51 µM (active).

With `CS(=O)(=O)N1CCN(c2nc(-c3cccs3)nc3ccccc23)CC1`, the Potency was 11.4 µM (active).

`O=[N+]([O-])c1cccc(S(=O)(=O)N2CCN(c3nc(-c4cccs4)nc4ccccc34)CC2)c1`: the Potency was 2.53 µM (active).

For `O=S(=O)(c1ccc(F)cc1)N1CCN(c2nc(-c3cccc(Br)c3)nc3ccccc23)CC1`, the “activity change, negative = inhibition” value is -9.98%.

In the case of `O=S(=O)(c1ccccc1C(F)(F)F)N1CCN(c2nc(-c3ccccc3)nc3ccccc23)CC1`, the Potency was 2.91 µM (active).

In the case of `O=S(=O)(c1ccc2c(c1)OCO2)N1CCN(c2nc(-c3cccs3)nc3ccccc23)CC1`, the Potency was 0.291 µM (active).

With `Cc1cc2nn(-c3ccc(Cl)cc3)nc2cc1N`, the “activity change, negative = inhibition” value is 6.68%.

Turning to `O=S(=O)(c1cccc(C(F)(F)F)c1)N1CCN(c2nc(-c3cccs3)nc3ccccc23)CC1`, the Potency is 6.35 µM (active).

As for `O=S(=O)(c1nccs1)N1CCN(c2nc(-c3cccs3)nc3ccccc23)CC1`, the Potency is 7.3 µM (active).

For `S=C(NCCCc1cnc[nH]1)NCCCN(CCc1ccc(Cl)cc1)c1ccc(Br)cn1`, the Potency was 1.79 µM (active).

For the compound `CCC1CN(S(=O)(=O)c2ccc3c(c2)NC(=O)CC(=O)N3)c2cc(Cl)ccc2O1` (stereo not given), the Potency was 2.91 µM (active).

Consider `Cc1ccc(S(=O)(=O)N2CCN(c3nc(-c4ccc(C)s4)nc4ccccc34)CC2)cc1`, for which the Potency was 3.26 µM (active).

Consider `CC(=O)c1cccc(S(=O)(=O)N2CCN(c3nc(-c4cccs4)nc4ccccc34)CC2)c1`, for which the Potency is 2.25 µM (active).

Regarding `O=[N+]([O-])c1ccccc1S(=O)(=O)N1CCN(c2nc(-c3cccs3)nc3ccccc23)CC1`, the Potency is 0.73 µM (active).

In the case of `O=S(=O)(c1cnc2ccccc2c1)N1CCN(c2nc(-c3cccs3)nc3ccccc23)CC1`, the Potency was 0.897 µM (active).

Take `Cc1csc(NC(=O)CN2C(=O)c3ccccc3S2(=O)=O)n1`: the “activity change, negative = inhibition” value was -18.1%.

In the case of `O=S(=O)(c1cccc(Cl)c1)N1CCN(c2nc(-c3cccs3)nc3ccccc23)CC1`, the Potency is 1.6 µM (active) and 1.79 µM (active).

As to `CCc1ccc(NC(=O)CN(c2ccc(OC)cc2)S(=O)(=O)c2c(C)[nH]c(=O)[nH]c2=O)cc1`, the Potency was 6.51 µM (active).

Turning to `Cc1ccc(S(=O)(=O)N2CCN(c3nc(-c4ncco4)nc4ccccc34)CC2)cc1`, the Potency was 9.02 µM (active).

With `S=C(NCCCc1cnc[nH]1)NCCCN(Cc1ccc(Cl)cc1)c1ncc(Br)cn1`, the Potency is 1.79 µM (active).

As to `Cc1ccc(S(=O)(=O)N2CCN(c3nc(-c4cccs4)nc4ccccc34)CC2)c(C)c1`, the Potency was 0.291 µM (active).

With `Cc1ccc(S(=O)(=O)N2CCN(c3nc(-c4cccs4)nc4c3ncn4COC(=O)C(C)(C)C)CC2)cc1`, the “activity change, negative = inhibition” value is -14.4%.
